Sampled rows, rich in hits. Any-hit rate of the full collection: about 6.5%.
Lassa entry inh: Lassa virus entry inhibition | Lassa virus pseudotype entry inhibition, cell reporter | Potency, µM (series often up to 37.9 µM), without a hit: at the top dose activity change, negative = inhibition, actives largely listed as inhibitors | 1.2% of 300,000 active | AID 540256; calls by dose curve; tested in HEK293 cells; note: potency is the fitted concentration of half-maximal effect; nearly all actives have a fitted effect of over 50% in size
HCMV antiviral: inhibitors of human cytomegalovirus; 4.5% of 410,000 active; AID 1259415; HFF cells, HCMV-luciferase reporter, 72 h; stronger effect = lower value; activity change, negative = inhibition, % at 57.5 µM; in the data active = activity change below about -60%; inconclusive = no clear call, values can overlap the other calls; inactive = above about -39%
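Screen run at 2 compound doses on HFFs infected with reporter HCMV, MOI 1 PFU/cell. Luciferase activity from cell lysates at 72 h post infection gave inhibition relative to buffer-only and Salinomycin wells.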
FMDV antiviral: blocks foot and mouth disease virus. 1.2% of 410,000 active. AID 1159524. Potency, µM (highest dose often 57.9 µM), without a hit: at the top dose activity change, negative = inhibition, hits mostly inhibitors. FMDV antiviral cell-based qHTS; calls by dose curve; tested in HEK293T cells; note: read-out not given here; potency is the fitted concentration of half-maximal effect; nearly all actives have a fitted effect of over 45% in size
Vaccinia Venus: vaccinia inhibition (Venus reporter); Potency, µM (highest dose often 36.5 µM), without a hit: at the top dose activity change, negative = inhibition, most hits filed as inhibitors; 0.46% of 330,000 active; Vaccinia virus Venus reporter expression, fluorescence; calls by dose curve; tested in A549 cells; note: potency is the fitted concentration of half-maximal effect; nearly all actives have a fitted effect of over 30% in size
MARV entry inh: Marburg virus entry inhibition | 1.8% of 300,000 active | Potency, µM (series often up to 37.8 µM), inactives show at the highest dose activity change, negative = inhibition, most hits filed as inhibitors | AID 540276 | Marburg virus pseudotyped entry inhibition, cell reporter; calls by dose curve; tested in HEK293 cells; note: potency is the fitted concentration of half-maximal effect
Vaccinia mCherry: vaccinia inhibition (mCherry reporter); Vaccinia virus mCherry reporter infection, fluorescence; Potency, µM (titrated, usually from 36.5 µM), for inactives: at the highest dose activity change, negative = inhibition, usual class: inhibitors; 0.63% of 310,000 active; calls by dose curve; tested in A549 cells; note: potency is the fitted concentration of half-maximal effect; nearly all actives have a fitted effect of over 35% in size
Starred values were filed as active, the others as inactive; i = inactive; ? = inconclusive; . = no result shown; + = active, no number; ! = not confirmed by another sample; [ ] = remark or other dose. % is set by controls: 0 for no effect and ±100 for the full control effect.

SMILES	Lassa entry inh	HCMV antiviral	FMDV antiviral	Vaccinia Venus	MARV entry inh	Vaccinia mCherry
Cc1ccc(-c2nnc(SCC(=O)N/N=C/c3ccccc3C(=O)O)n2-c2ccc(C)cc2)cc1	.	?	-22.9%	.	.	.
O=C(O)CN(CC(=O)O)CC1=CC2C(=CC1=O)Oc1cc(O)c(CN(CC(=O)O)CC(=O)O)cc1C21OC(=O)c2ccccc21 (configuration not stated)	.	.	-1.3%	i	.	45.5%
Cc1ccc(CNC(=O)Cn2cc3c(n2)-c2c(oc(C(=O)N4CCOCC4)c2C)CC3)cc1	-18.4%[46.1 µM]	?	?	-16.9%	.	-21.3%
CN(C)c1ccc(-c2noc(-c3ccccc3O)n2)cc1	5.8µM*	55.0	-22.8%	.	?	.
O=C(Nc1ccc(Br)cc1)c1ccc(F)c(S(=O)(=O)N2CCN(c3ccccn3)CC2)c1	?	-89.0*	?	-29.8%	?	-11.2%
Cc1ccccc1CN1C(=O)CS/C1=N/N=C/c1ccco1	10µM*	9.2	-14.6%	-13.6%	11.2%[46.1 µM]	-17.1%
Cc1ccc(-n2c(O)c(/C=N/Nc3ccc(S(=O)(=O)N4CCOCC4)cc3[N+](=O)[O-])c3ccccc3c2=O)c(C)c1	?	-97.6*	10µM*	-29.8%	?	i
CN(C)Cc1ccccc1-c1nccc(NCc2cccs2)n1	.	.	-17.0%	6.3%	.	-6.7%
Nc1c(Br)cc(C=O)cc1Br	.	.	.	-5.9%	.	-8.1%
CN1CCc2c(sc(NC(=O)CSc3ccccc3)c2-c2nc3ccccc3s2)C1	8.8%[46.1 µM]	28.6	-14.0%	-8.7%[7.34 µM]	.	-12.9%[7.34 µM]
Cc1ccnc(NC(=O)Cc2ccc(-c3ccccc3)cc2)c1	.	-90.4*	53.6%	.	.	.
CC(C)(C)C(=O)Nc1ccc(N=Nc2ccccc2)cc1	?	-61.8*	17.8µM*	-10.9%	?	?
CC(=O)Nc1cc(C(=O)N2CC3(C)CC2CC(C)(C)C3)cc2ncn(CCc3ccccn3)c12 (configuration not stated)	.	.	21.3%	-10.9%	.	-15.4%
Clc1ncc(C#Cc2ccccc2)c2ncncc12	.	.	.	-12.0%	.	-12.8%
CC(=O)NC(Cc1ccc(N(CCCl)CCCl)cc1)C(=O)O (configuration not stated)	-29.4%	-24.8	.	-2.7%	?	i
Cc1ccc(C)n1C1C(=O)N(C)c2c(F)cccc21 (configuration not stated)	.	1.4	.	.	.	.
CCc1cccc(CC)c1N1C(=O)C2=C(SCCCS2)C1=O	.	?	?	-13.4%	.	-9.1%
O=C1NC(=O)C(Cc2ccccc2)(C2CCN(Cc3cccn3-c3cccnc3)CC2)N1 (configuration not stated)	.	.	6.0%	-10.3%	.	-1.6%
COc1ccc(OC)c(CN2CCN(CCCc3ccccc3)C(CCO)C2)c1 (configuration not stated)	.	-102.1*	-14.9%	.	.	.
CC(=O)OCCCNc1cc(Sc2ccc(Cl)cc2)c2nonc2c1[N+](=O)[O-]	15.5%	32.1	31.6µM*	-14.4%	6.9%	-13.3%
CN1CCCC1CCOC(C)(c1ccccc1)c1ccc(Cl)cc1 (configuration not stated)	20.6µM*	-33.3	-26.2%	-27.5%	9.2µM*	-14.5%
CCCCc1ccc(NC(=O)c2cnccn2)cc1	11.2µM*	-33.0	9.8%	-9.1%	7.94µM*	?
CCOC(=O)c1c(C=O)c(C)n(Cc2ccc(Cl)cc2)c1C	-5.4%	-23.9	?	.	-3.4%	.
CCOC(=O)c1c(CC(C)C)csc1NC(=O)COC(=O)c1ccc(O)cc1	?	-19.0	35.5µM*	-2.3%	-1.9%	-8.0%
CCOc1cc(C2Nc3ccccc3C(=O)N2Cc2ccco2)ccc1OCc1ccccc1Cl (configuration not stated)	.	.	.	-3.0%	.	17.8%
SMILES	Lassa entry inh	HCMV antiviral	FMDV antiviral	Vaccinia Venus	MARV entry inh	Vaccinia mCherry
Cc1ccc(S(=O)(=O)N2CCN(c3ccc(C(F)(F)F)cc3[N+](=O)[O-])CC2)cc1	?	-76.9*	?	?	8.91µM*	-26.2%
O=C(Nc1cc(S(=O)(=O)Nc2ccccc2Cl)ccc1O)c1cc2c(s1)CCCC2	.	-34.6	33.2%	.	.	.
O=C(NC1CCN(Cc2ccccc2)CC1)c1cccc(S(=O)(=O)Nc2ccc(F)cc2)c1	.	-77.0*	-20.5%	.	.	.
CCCCc1c(-c2ccc(OC)c(OC)c2)ncn1CCc1ccccc1OC	.	-93.6*	?	-16.6%	.	?
N#Cc1sc2nc3c(c(-c4ccco4)c2c1N)CCCC3	-12.9%	?	?	-15.0%	?	-14.7%
Cc1ccc2c(c1)-c1c(cnn1CC(=O)Nc1ccccc1N1CCN(C)CC1)CO2	?	?	-21.3%	-0.2%	9.2µM*	i
C[C@]12C[C@H](O)C3[C@@H](CCC4=CC(=O)CC[C@@]43C)[C@@H]1CC[C@@H]2C(=O)CO (some centres not stated)	?	.	.	.	44.8%	.
COC(/C=C/Nc1ccc(OC)cc1)=C(C#N)C#N	0.6%	-14.7	.	0.9%	-4.3%	i
NCCCC(C(=O)O)N(C(=O)OCc1ccccc1)C(=O)OCc1ccccc1 (configuration not stated)	.	-8.3	.	.	.	.
O=C(Nc1ccc(F)cc1)OC[C@@H]1CSCCS(=O)(=O)N1	?	12.9	.	.	.	.
O=C(Cc1ccccn1)c1ccc(Cl)cc1	.	-68.3*	46.3%	-1.4%	.	-1.4%
Cc1nn(-c2ccc(Cl)cc2)c(=O)c2ccccc12	?	117.1	32.3%	.	6.1%	.
CCCn1nc(C(=O)Nc2cc(OCC)c(N3CCOCC3)cc2OCC)c2ccccc2c1=O	.	-92.4*	?	.	.	.
CC[n+]1ccc(/C=C/c2ccc(N(C)C)cc2)c2ccccc21	?	-99.0*	17.8µM*	i	?	i
COc1cccc(C(C(=O)NC(C)(C)C)N(CCC(C)C)C(=O)CCC(=O)Nc2cc(C)on2)c1OC (configuration not stated)	-17.1%[46.1 µM]	-15.8	-15.7%	-20.0%	8.91µM*	-3.5%
CCOC(=O)[C@]12Cc3cc(OC)ccc3[C@H]1N(C(C)C)C(=O)c1cc(OC)ccc12	.	-100.0*	15.8µM*	?	.	?
CCOC(=O)C1CCC(CN(Cc2ccc(OC)cc2)S(=O)(=O)c2ccc(F)c(C(=O)Nc3cc(Cl)ccc3OC)c2)CC1 (configuration not stated)	14.9%[46.1 µM]	-1.9	-23.5%	-0.4%	.	-13.1%
C[C@]12CCC(=O)C=C1CC[C@@H]1C2[C@H](O)C[C@]2(C)C(=O)CCC12 (some centres not stated)	.	31.6	5.2%	.	.	.
O=C(COC(=O)/C=C/c1ccc(F)cc1)Nc1cc(C(F)(F)F)ccc1N1CCOCC1	10.7%[46.1 µM]	12.1	-12.5%	-3.2%	-13.4%[46.1 µM]	i
C/C(=N\NC(=O)c1n[nH]c2c1CCC2)c1cccs1	-22.2%	-91.0*	41.0%	-7.7%	-4.3%[46.1 µM]	-6.4%
Cc1ccc(-c2nc(CSCC(=O)NCCN3CCN(Cc4ccccc4)CC3)c(C)o2)cc1	?	-64.8*	?	.	?	.
Cc1ccc(OCC(=O)N2CCN(c3nnc(-c4ccccc4)c4ccccc34)CC2)cc1	?	-83.3*	?	.	?	.
